# According to PubChem BioAssay (EPA / NIEHS):
# Inconclusive results are not listed. The source made the active and inactive calls. The calls were made as follows: active = hit-call score of the fitted dose curve at least 0.9, where 1 is the maximum; inconclusive = response in the unintended direction; inactive = score below 0.9.
# Key:
# [1] = target: Cellular tumor antigen p53 (Homo sapiens) (UniProt P04637); test: TOX21_p53_BLA_p3_ratio: Tox21 HCT-116 p53 Agonism Beta-lactamase Assay, Ratio, Phase 3 (AID 2283596)
# Chain of Cellular tumor antigen p53 (Homo sapiens) (P04637 whole entry, looked up): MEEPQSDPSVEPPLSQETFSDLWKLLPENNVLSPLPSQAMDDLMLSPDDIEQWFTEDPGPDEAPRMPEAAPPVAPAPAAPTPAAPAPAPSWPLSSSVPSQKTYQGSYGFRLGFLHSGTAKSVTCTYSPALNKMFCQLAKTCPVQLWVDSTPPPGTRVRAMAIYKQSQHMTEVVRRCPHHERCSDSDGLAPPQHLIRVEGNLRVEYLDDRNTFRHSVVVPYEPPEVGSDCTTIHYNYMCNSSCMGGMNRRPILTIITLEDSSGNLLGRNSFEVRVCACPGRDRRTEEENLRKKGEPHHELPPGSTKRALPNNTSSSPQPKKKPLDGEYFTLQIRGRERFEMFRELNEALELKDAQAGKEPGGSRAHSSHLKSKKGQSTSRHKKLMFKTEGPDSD
# In short: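 HCT116 p53-bla cells (4000/well) given compound in DMSO (217-fold dilution) after 5 h, incubated 16 h at 37C. CCF4-AM substrate 2 h at room temperature; 460/530 nm emission ratio, gain fitted against DMSO.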
# [2] = TOX21_p53_BLA_p5_viability: Viability Assessment in the Tox21 HCT-116 p53 Agonism Beta-lactamase Assay, Phase 5 (AID 2283600)
# In short: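 4000 cells/well; 5 h pre-incubation; DMSO compounds pin-transferred, 217-fold dilution; 16 h, 37C/5% CO2; CCF4-AM 2 h RT; CellTiter-Glo 30 min RT; luminescence.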
# [3] = target: Cellular tumor antigen p53 (Homo sapiens) (UniProt P04637); test: TOX21_p53_BLA_p4_ratio: Tox21 HCT-116 p53 Agonism Beta-lactamase Assay, Ratio, Phase 4 (AID 2283601)
# In short: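 HCT116 cells carrying an inducible beta-lactamase reporter were plated at 4000 cells/well, rested 5 h, then exposed to compounds in DMSO (217-fold dilution) for 16 h at 37C. CCF4-AM substrate was loaded 2 h at room temperature; 460/530 nm emission ratio scored gain-of-signal versus DMSO.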
# [4] = TOX21_p53_BLA_p4_viability: Viability Assessment in the Tox21 HCT-116 p53 Agonism Beta-lactamase Assay, Phase 4 (AID 2283597);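 also: hits lower the luminescence signal meaning cytotoxicity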
# In short: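 Cells plated, 5 h pre-incubation; DMSO compounds pinned (217-fold dilution); 16 h, 37C/5% CO2; CCF4-AM 2 h RT; CellTiter-Glo 30 min RT; luminescence read.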
# [5] = target: Cellular tumor antigen p53 (Homo sapiens) (UniProt P04637); test: TOX21_p53_BLA_p5_ratio: Tox21 HCT-116 p53 Agonism Beta-lactamase Assay, Ratio, Phase 5 (AID 2283599)
# In short: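 HCT-116 cells carrying a p53-inducible beta-lactamase reporter were seeded at 4000 cells/well and dosed after 5 h with compound in DMSO (217-fold dilution). After 16 h at 37C, CCF4-AM substrate was added for 2 h, and the 460/530 nm emission ratio was scored as gain-of-signal versus DMSO.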
SMILES,outcome [1],outcome [2],outcome [3],outcome [4],outcome [5]
CCOc1cc(N)c(Cl)cc1C(=O)NCC1CN(Cc2ccc(F)cc2)CCO1 (stereo unspecified),inactive,inactive,inactive,,
Fc1ccccc1-c1ccccc1,,inactive,,inactive,inactive
CC(C)C[C@@H](N)C(=O)O,inactive,,inactive,,
NS(=O)(=O)c1cc2c(cc1Cl)NC(Cc1ccccc1)NS2(=O)=O (stereo unspecified),inactive,inactive,inactive,,
CCCCCCCC/C=C\CCCCCCCC(=O)OCCOC(=O)CCCCCCC/C=C\CCCCCCCC,,inactive,inactive,inactive,inactive
Cc1nc(-c2ccc(Cl)cc2)oc1COC(C)(C)C(=O)O,inactive,inactive,inactive,,
CCc1c(C)[nH]c2c1C(=O)C(CN1CCOCC1)CC2 (stereo unspecified),inactive,,inactive,,
Cc1ccc(C=O)cc1C,,inactive,,inactive,inactive
COC(=O)N[C@H](C(=O)N[C@@H](Cc1ccccc1)[C@@H](O)CN(Cc1ccc(-c2ccccn2)cc1)NC(=O)[C@@H](NC(=O)OC)C(C)(C)C)C(C)(C)C,,,inactive,inactive,inactive
Cc1ccc(C(=O)Nc2ccc(S(=O)(=O)O)c3cc(S(=O)(=O)O)cc(S(=O)(=O)O)c23)cc1NC(=O)c1cccc(NC(=O)Nc2cccc(C(=O)Nc3cc(C(=O)Nc4ccc(S(=O)(=O)O)c5cc(S(=O)(=O)O)cc(S(=O)(=O)O)c45)ccc3C)c2)c1,,inactive,inactive,inactive,
CCC(=O)CC,,inactive,,inactive,
O=C(NNCS(=O)(=O)O)c1ccncc1,,,inactive,inactive,inactive
C=CCC=CC,,inactive,inactive,inactive,
C=CC(=O)CC,,,,inactive,inactive
C[Se]CC[C@H](N)C(=O)O,,inactive,inactive,inactive,inactive
COc1ccc(CCNCC(O)COc2cccc(C)c2)cc1OC (stereo unspecified),,,,inactive,
CC(C(=O)O)c1ccc(CC2CCCC2=O)cc1 (stereo unspecified),,inactive,inactive,inactive,inactive
Cc1cccc(C)c1NC(=O)CN1CCCC1,,,inactive,inactive,inactive
Cc1onc(-c2c(Cl)cccc2Cl)c1C(=O)N[C@@H]1C(=O)N2[C@@H]1SC(C)(C)[C@@H]2C(=O)O,,,,inactive,
NC(=O)[C@@H]1C[C@]2(NC(=O)NC2=O)c2cc(F)ccc2O1,,inactive,inactive,inactive,inactive
COc1ccc(C(=O)NCc2ccc(OCCN(C)C)cc2)cc1OC,,,inactive,inactive,inactive
O=C(O)C=Cc1ccc(C=CC(=O)O)cc1,,,,inactive,
O=C1C(CCS(=O)c2ccccc2)C(=O)N(c2ccccc2)N1c1ccccc1 (stereo unspecified),inactive,,inactive,,
CN1CCN(CCC(=O)N2c3ccccc3Sc3ccc(C(F)(F)F)cc32)CC1,inactive,,inactive,,
Nc1c(Cl)cc(Cl)cc1Cl,,,inactive,inactive,inactive
CC(=O)[C@@]1(O)CC[C@H]2[C@@H]3C=C(Cl)C4=CC(=O)[C@@H]5C[C@@H]5[C@]4(C)[C@H]3CC[C@@]21C,,inactive,,inactive,
ClC/C=C\CCl,inactive,,inactive,,
